Growth data for eight molecules are collected here from PubChem BioAssay (NCI).

The panel holds about 83,000 compounds, 20% with a hit somewhere; the sample as a whole holds those more often.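 For each line, cells grew in 96-well plates with the test compound present at a single concentration for 48 hours.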 Values without a mark were called inactive. The source made the active and inactive calls. Rule for the calls: active = growth percent below 10; inactive = the rest.

Some test systems named below: HCT-15 colon; HT29 colon; SNB-75 CNS; SNB-19 CNS; U251 CNS; PC-3 prostate; SK-MEL-5 melanoma; UACC-62 melanoma; LOX IMVI melanoma; SK-MEL-28 melanoma; SK-MEL-2 melanoma; EKVX NSCLC; SN12C renal; UO-31 renal; TK-10 renal; ACHN renal; CAKI-1 renal; A498 renal; MOLT-4 leukemia; CCRF-CEM leukemia.
Common to all, as to assay: NCI-60 one-dose screen, 48 h (100 = growth as untreated, 0 = no growth, -100 = all killed)
Common to all, as to conditions: 10 µM unless noted

Regarding `CC1=C2[C@@H](CC1)[C@]1(C)O[C@@](C(C)C)(C[C@H]1OC(=O)[C@H](C)O)[C@H]2OC(=O)/C=C/c1ccccc1`, the growth with HCT-15 colon is 83.6%; in the experiment on HT29 colon, 82.8%; in the experiment on SNB-75 CNS, 66.4%; with SNB-19 CNS it was 85.1%; in the experiment on U251 CNS, 79%; with PC-3 prostate it was 58.3%. In addition, the growth in the experiment on SK-MEL-5 melanoma was 90.3%; with UACC-62 melanoma, 66%; in the experiment with LOX IMVI melanoma, 84.6%; with SK-MEL-28 melanoma it was 108%; with SK-MEL-2 melanoma, 80.6%; in the experiment on EKVX NSCLC, 66.1%. Moreover, the growth was 45.7% in the experiment on SN12C renal; 0.932% (active) in the experiment with UO-31 renal; 90.1% in the experiment on TK-10 renal; 8.57% (active) in the experiment on ACHN renal; 60.5% with CAKI-1 renal; -66.1% (active) with A498 renal. Further, the growth in the experiment on MOLT-4 leukemia was 62.8%.
In the case of `Cc1cccc(/C=C2\CN(C(=O)OC(C)(C)C)C/C(=C\c3cccc(C)c3)C2=O)c1`, the growth is 76.2% with HCT-15 colon; 46.5% in the experiment with HT29 colon; 74.7% in the experiment with SNB-75 CNS; 95.9% in the experiment on SNB-19 CNS; 63.6% with U251 CNS; 89% with PC-3 prostate. Moreover, the growth in the experiment with SK-MEL-5 melanoma is 101%; in the experiment on UACC-62 melanoma it was 81.3%; with LOX IMVI melanoma it was 47.1%; with SK-MEL-28 melanoma, 104%; in the experiment on SK-MEL-2 melanoma, 95.3%; in the experiment on EKVX NSCLC, 93.4%. Besides, the growth in the experiment with SN12C renal is 95.4%; with UO-31 renal, 69%; in the experiment on TK-10 renal, 96.1%; in the experiment on ACHN renal, 84%; with CAKI-1 renal, 73.5%; in the experiment with CCRF-CEM leukemia, 8.66% (active).
In the case of `CCOC(=O)c1c(NC(=O)c2ccc(Cl)cc2)sc2c(CN(C)C)c(O)ccc12`, the growth in the experiment with HCT-15 colon is -1.49% (active); in the experiment with HT29 colon it was 23%; in the experiment with SNB-75 CNS, 79.2%; in the experiment on SNB-19 CNS, 79.5%; with U251 CNS it was 54.4%; with PC-3 prostate, 72.9%. For the same molecule, the growth was 87.4% in the experiment with SK-MEL-5 melanoma; 103% in the experiment with UACC-62 melanoma; 60.6% in the experiment with LOX IMVI melanoma; 73.8% with SK-MEL-28 melanoma; 101% in the experiment on SK-MEL-2 melanoma; 93.8% with EKVX NSCLC. Besides, the growth is 83.6% in the experiment on SN12C renal; 67.5% in the experiment with UO-31 renal; 108% with TK-10 renal; 50.7% with ACHN renal; 67.2% with CAKI-1 renal; 76.3% in the experiment with A498 renal. Further, in the experiment with MOLT-4 leukemia, the growth is 59.5%.
As for `Cn1ccnc1C(=O)/C=C/c1ccc(C(=O)Nc2ccc(Cl)cc2)cc1`, the growth in the experiment on HCT-15 colon is -13.2% (active); in the experiment on HT29 colon, 2.78% (active); with SNB-75 CNS, -3.04% (active); with SNB-19 CNS, -3% (active); in the experiment with U251 CNS it was -50.1% (active); in the experiment on PC-3 prostate it was -6.8% (active). Further, the growth in the experiment with SK-MEL-5 melanoma was 32.3%; with UACC-62 melanoma, 16.6%; with LOX IMVI melanoma, -84.8% (active); in the experiment on SK-MEL-28 melanoma it was 62.4%; in the experiment on SK-MEL-2 melanoma, 82.4%; in the experiment with EKVX NSCLC, 8.52% (active). Also, the growth with SN12C renal was 0.398% (active); in the experiment with UO-31 renal, -74.7% (active); in the experiment with TK-10 renal it was 16.9%; with ACHN renal it was -39.9% (active); in the experiment with CAKI-1 renal, -2.07% (active); with A498 renal, 19.5%. Besides, the growth in the experiment on MOLT-4 leukemia is 5.13% (active).
`COc1ccc(F)cc1/C=C/C(=O)/C=C(/C=C/c1cc(F)ccc1OC)OB(F)F`: the growth in the experiment with HCT-15 colon was 9.21% (active); with HT29 colon, 18%; with SNB-75 CNS it was 83.7%; in the experiment on SNB-19 CNS, 72.4%; with U251 CNS it was 14%; in the experiment on PC-3 prostate, 29%. For the same molecule, the growth in the experiment with SK-MEL-5 melanoma is 53.6%; with UACC-62 melanoma, 14.8%; in the experiment on LOX IMVI melanoma it was 3.94% (active); in the experiment with SK-MEL-28 melanoma, 48.1%; with SK-MEL-2 melanoma it was 84.1%; with EKVX NSCLC, 71.3%. For the same molecule, the growth with SN12C renal was 8.78% (active); in the experiment on UO-31 renal it was -9.88% (active); with TK-10 renal, 32.9%; with ACHN renal it was 2.25% (active); with CAKI-1 renal, 28.7%; in the experiment with A498 renal, 108%. For the same molecule, the growth in the experiment on MOLT-4 leukemia was -16.5% (active).
As to `C#COc1cccc(Nc2c(C#N)cnc3ncc(NC(=O)CCl)cc23)c1`, the growth in the experiment on HCT-15 colon was 22.8% [6.25 µM]; in the experiment on HT29 colon it was 3.12% [6.25 µM] (active); with SNB-75 CNS, 54.2% [6.25 µM]; with SNB-19 CNS it was 11% [6.25 µM]; in the experiment with U251 CNS it was -42.8% [6.25 µM] (active); with PC-3 prostate it was 19.6% [6.25 µM]. Further, the growth is 47.7% [6.25 µM] in the experiment on SK-MEL-5 melanoma; 37.5% [6.25 µM] in the experiment on UACC-62 melanoma; -2.95% [6.25 µM] (active) in the experiment on LOX IMVI melanoma; 50.8% [6.25 µM] with SK-MEL-28 melanoma; 12.4% [6.25 µM] in the experiment on SK-MEL-2 melanoma; 52% [6.25 µM] with EKVX NSCLC. Besides, the growth in the experiment on SN12C renal is 17.3% [6.25 µM]; with UO-31 renal, 41.1% [6.25 µM]; in the experiment with TK-10 renal, 26.8% [6.25 µM]; in the experiment on ACHN renal it was 32.4% [6.25 µM]; in the experiment with CAKI-1 renal it was 36.1% [6.25 µM]; in the experiment with CCRF-CEM leukemia it was -25.3% [6.25 µM] (active). In the experiment on MOLT-4 leukemia, the growth is -2.02% [6.25 µM] (active).
In the case of `CCCCCCC12CCC(=O)N1CCc1cncn12` (stereo not given), the growth with HCT-15 colon is 102%; in the experiment on HT29 colon, 100%; in the experiment on SNB-75 CNS it was 116%; with SNB-19 CNS it was 105%; with U251 CNS, 100%; in the experiment on PC-3 prostate, 98.3%. Further, the growth in the experiment with SK-MEL-5 melanoma was 99.1%; in the experiment with UACC-62 melanoma it was 95.6%; in the experiment with LOX IMVI melanoma it was 102%; with SK-MEL-28 melanoma, 112%; with SK-MEL-2 melanoma, 108%; in the experiment with EKVX NSCLC, 99.9%. For the same molecule, the growth with SN12C renal was 102%; with UO-31 renal, 109%; in the experiment with TK-10 renal it was 92.5%; in the experiment on ACHN renal it was 109%; in the experiment on CAKI-1 renal, 109%; with CCRF-CEM leukemia, 95.4%. Moreover, in the experiment with MOLT-4 leukemia, the growth is 104%.
On to `CC1CCN(CCOc2ccc(CNc3ccc4nc(CCC5CCCCC5)[nH]c4c3)cc2)CC1`, for which the growth in the experiment on HCT-15 colon was -22.5% (active); in the experiment with HT29 colon, 10%; with SNB-75 CNS, 59.7%; in the experiment with SNB-19 CNS, 62.3%; in the experiment on U251 CNS, -11.2% (active); with PC-3 prostate, 40.3%. The growth with SK-MEL-5 melanoma is -99% (active); in the experiment with UACC-62 melanoma, 56.8%; in the experiment on LOX IMVI melanoma it was -85.7% (active); in the experiment with SK-MEL-28 melanoma, -80.2% (active); in the experiment on SK-MEL-2 melanoma, -49.9% (active); with EKVX NSCLC it was 65%. Further, the growth in the experiment with SN12C renal was 57.9%; in the experiment on UO-31 renal it was -31.9% (active); with TK-10 renal, 73.1%; in the experiment with ACHN renal, 54.7%; in the experiment with CAKI-1 renal it was -4.81% (active); with CCRF-CEM leukemia, 11.8%.
